This is a sample that favours compounds with a hit; in the whole collection about 11% have one here.
HEK293 tox – Cytotoxic Profiling in HEK 293 Cell Line of Diverse Libraries Using Quantitative High-Throughput Screening. AID 1345083, 2018. HEK 293 viability, ATP luminescence (CellTiter-Glo), 48-72 h. Potency, µM (top dose mostly 115 µM), inactives show at the highest dose activity change, negative = cytotoxicity, usual class: inhibitors. 94,000 compounds, 6.6% hits; also: nearly all actives have a fitted effect of over 60% in size
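Pintool-delivered compounds were incubated with HEK 293 cells (250 cells/well) at 37 degree Celsius for 48 or 72 hr. ATP-dependent luminescence (CellTiter-Glo) then reported remaining viable cells.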
FLuc inh – Firefly luciferase inhibition profiling of diverse chemical library using quantitative high-throughput screening | Luciferin 4-monooxygenase (Photinus pyralis), P08659 | purified P. pyralis luciferase, luminescence, biochemical | Potency, µM (doses to about 115 µM), actives largely listed as inhibitors | 76,000 compounds, 2.5% hits | AID 1347043, 2019; also: nearly all actives have a fitted effect of over 65% in size
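Purified P. pyralis luciferase (10nM final) in 50mM Tris acetate pH 7.5, 10mM Mg acetate, 0.01% Tween-20, 0.05% BSA with 10uM D-luciferin and 10uM ATP. Compounds titrated qHTS. Luminescence imaged on CCD.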
NIH3T3 tox – Cytotoxic Profiling in NIH 3T3 Cell Line of Diverse Libraries Using Quantitative High-Throughput Screening; NIH 3T3 viability, CellTiter-Glo ATP luminescence, 48-72 h; Potency, µM (titrated, usually from 96.7 µM), for the others: top-dose activity change, negative = cytotoxicity, most hits filed as inhibitors; 94,000 compounds, 4.3% hits; AID 1345082, 2018; also: nearly all actives have a fitted effect of over 55% in size
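NIH 3T3 cells at 400 cells/well received 23 nL of compound by pintool and were incubated 48 or 72 h at 37 °C. Viability was read as ATP-coupled CellTiter-Glo luminescence.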
hNpr1 antagonist – Natriuretic polypeptide receptor (hNpr1) antagonism - Primary qHTS; HEK293 hNpr1 GloSensor cGMP, ANP-stimulated luminescence; Atrial natriuretic peptide receptor 1 (Homo sapiens), P16066; Potency, µM (series often up to 46.3 µM), for inactives: at the top dose activity change, negative = inhibition, most hits filed as inhibitors; 76,000 compounds, 1.6% hits; calls by dose curve; also: nearly all actives have a fitted effect of over 60% in size
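HEK293 cells stably expressing human Npr1 and cGMP GloSensor pGS-40F, loaded 2 h with 2% GloSensor reagent, given compound 30 min at room temperature. Luminescence read before and 20 min after 0.1 nM hNppA.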
* = called active by the depositor; i = inactive; ? = inconclusive; · = no result shown; [ ] = dose if it differs, or a comment. Unless noted, calls follow the shape of the dose curve; as a rule, active = well fitted curve in the direction sought with a large enough effect; inconclusive = small, poorly fitted or top-dose-only effect, or another doubt; inactive = no such curve, though single readings can be large; an effect the other way counts as inactive or inconclusive. % is scaled to controls: 0 for no effect and ±100 for the full control effect; potency is read from the fitted curve at half-maximal effect.

SMILES	HEK293 tox	FLuc inh	NIH3T3 tox	hNpr1 antagonist
O=C(C1CC1)N1CCc2nc(-c3ccc(Cl)cc3)nc(-c3ccccc3)c2C1	40µM*	i	?	-1%
CN(C(=O)Nc1ccc(Cl)cc1)C1CCCc2ccccc21 (stereo not drawn)	89µM*	28µM*	?	-6%[70.6 µM]
COc1ccccc1CN1CCNc2cc(Nc3ccccc3)ncc2C1	35µM*	?	35µM*	-20%[70.6 µM]
COc1cccc(NC(=O)N2CC[C@H]3CC(=O)N(c4ccccc4)CC[C@H]3C2)c1	i	i	i	5%[70.6 µM]
O=C(NCCc1ccc(Cl)cc1)c1cn2cc(-c3ccccc3)sc2n1	4%	·	-3%	·
Cc1noc2c(N3CCN(Cc4ccccc4)CC3)cc(-c3cccnc3)nc12	63µM*	i	?	-17%[70.6 µM]
COc1cccc(NC(=O)C2(C)COCc3cnc(Nc4ccccc4)nc32)c1 (stereo not drawn)	100µM*	i	79µM*	-20%[70.6 µM]
Cc1ccc(C)c(C(=O)N2CCC(Oc3nccnc3N(C)C)C2)c1 (stereo not drawn)	?	?	-5%	-10%
O=C(N[C@@H]1CN(c2ncccn2)C[C@H]1CO)c1cc2ccccc2[nH]1	-6%	?	-19%	3%
O=C(Nc1ccc(F)cc1)c1nc2sccn2c1-c1cccc(C(F)(F)F)c1	50µM*	·	?	·
Cc1nn(CCC#N)c(C)c1[C@@H]1C=C[C@@H](NC(=O)NC(C)C)C1	0%[172 µM]	i	?	7%[70.6 µM]
CC[C@H]1CN(C(=O)NC2CCCCC2)CC[C@H]1CC(=O)Nc1ccccc1	?	i	-16%[174 µM]	0%[70.6 µM]
Oc1ccc(CN2CC(CNc3ccccc3)C3(C2)CN(c2ccccc2)C3)cc1 (stereo not drawn)	40µM*	i	25µM*	-22%[70.6 µM]
O=C([C@H]1CCCN1C(=O)c1ccc(Cl)cn1)N1CCC(N2CCOC2=O)CC1	-5%	·	-3%	·
CCOC(=O)C1CCN(C(=O)c2ccc3nnc(C4CCCC4)n3c2)CC1	-10%	·	-31%	·
CCn1nccc1C(=O)N1CC(Oc2ccc(-c3nc(-c4ccccc4)no3)cc2)C1	11µM*	?	?	4.5µM*
COc1ccccc1CNC(=O)C1CN(C)C(=O)N1 (stereo not drawn)	i	·	-12%[138 µM]	·
Cc1ccsc1C(=O)N1CCC2(CC1)N=C(c1ccc(Cl)cc1)NO2	?	i	?	?
O=C(NCCn1ccn2nc(-c3ccc(F)cc3)cc2c1=O)c1ccoc1	50µM*	?	?	-13%
CSc1ccc(-c2cccc(C(=O)NCC(=O)NCc3ccc(C(F)(F)F)cc3)c2)cc1	45µM*	·	?	·
CC(=O)Nc1ccc(S(=O)(=O)N[C@@H]2C=C[C@@H](c3c(C)nn(-c4ccc(C(C)(C)C)cc4)c3C)C2)cc1	45µM*	45µM*	?	-15%
COc1ccccc1C(=O)N1CCN(Cc2ccccc2-c2ccc(C)c(Cl)c2)CC1	?	·	35µM*	·
CCN1CCC2(Cc3ccccc3CN(C(=O)c3c(C)noc3C)C2)C1 (stereo not drawn)	4%	·	0%	·
O=C1CC(c2ccccc2)N(C(=O)CNC(=O)CN2CCCCCC2)CCCCCN1 (stereo not drawn)	-17%	i	-7%	-8%
Cn1ccc(C(=O)N2CCC3(CC2)OC(=O)N(Cc2ccccc2F)C3(C)c2ccccc2)n1 (stereo not drawn)	-11%	i	?	-1%
SMILES	HEK293 tox	FLuc inh	NIH3T3 tox	hNpr1 antagonist
CNC(=O)N1CCC(C2CCN(C(=O)CCCC(=O)O)C2)CC1 (stereo not drawn)	1%	i	-3%	5%
O=C(CN1C(=O)NC(c2ccc(Cl)cc2)C2=C1COC2=O)NCCc1ccc(Cl)cc1 (stereo not drawn)	45µM*	i	?	-26%
CC1(c2ccccc2)N(Cc2ccccc2C#N)C(=O)OC12CCN(C(=O)COc1ccccc1)CC2 (stereo not drawn)	?	i	-26%	-3%
Fc1cccc(NC2CCCN(Cc3cccn3-c3nccs3)C2)c1 (stereo not drawn)	45µM*	i	?	-5%
O=C(NCc1cccs1)c1nc(-c2ccc(F)cc2)c2cnccn12	?	i	?	-5%[70.6 µM]
O=C(Nc1ccc(F)cc1F)N1CCC(CCNC(=O)C2(c3ccccc3)CC2)CC1	?	i	-25%	5%
CC1=C[C@@H](CNS(=O)(=O)c2ccc(C)cc2)[C@H](C(C)C)C[C@H]1CC(=O)N(C)Cc1cccnc1	45µM*	i	11µM*	-19%
Cn1c2c(c3ccccc31)CN(C(=O)Nc1ccccc1F)CC2	45µM*	?	35µM*	-3%
COc1cccc(CN2CC(O)CN([S+](=O)([O-])c3ccc(C)cc3)CC2=O)c1OC (stereo not drawn)	?	·	-28%	·
FC(F)(F)c1cccc(C2=NOC3(CCN(Cc4ccccc4)CC3)C2)c1	?	i	?	4%
CC(C)c1ccc(CN2CC(CNC(=O)c3cnn(C)c3)C3(C2)CN(c2ccccc2)C3)cc1 (stereo not drawn)	79µM*	i	?	-3%
CCOC(=O)C1(Cc2ccccc2Cl)CCN(C(=O)c2ccsc2)CC1	79µM*	25µM*	-25%	-11%
CCNC(=O)N1CC(Oc2cccc(-c3nc(-c4ccccc4)no3)c2)C1	35µM*	i	?	4%
O=C(Cc1cccc(Cl)c1)NC1CCN(Cc2ccc(-c3ccsc3)cc2)C1 (stereo not drawn)	?	·	8.9µM*	·
COc1ccccc1-c1cc2c(nc1-c1ccccc1)nc(C(=O)NC1CCN(C)CC1)n2C	35µM*	i	20µM*	-18%
CCN1c2cc(C(=O)Nc3ccc(F)c(Cl)c3)ccc2C(=O)N2CCCCCC21 (stereo not drawn)	16µM*	i	32µM*	-7%
CCOC(=O)c1cc2cc(NCC3=CC(C)(C)COc4ccc(OC)cc43)ccc2o1	?	·	-35%	·
O=C1CCN(C(=O)[C@@H]2CCCN2C(=O)Nc2ccc3c(c2)OCCO3)CCCCCCN1	i	i	-11%	3%
COCCOc1ccc2c(n1)CCN(C(=O)c1ccc(C(C)C)cc1)C2	?	16µM*	?	-7%
CC1=C[C@@H](CNCc2cccnc2)[C@H](C(C)C)C[C@H]1Cc1nnc(-c2ccncc2)o1	?	i	?	-15%[70.6 µM]
CNC(=O)CCn1ncc2cc(OCc3ccccc3-c3ccccc3COC)ccc21	89µM*	i	?	-7%[70.6 µM]
N#Cc1ccc(-c2nc(C3CC(=O)N(c4ccc(F)cc4)C3)no2)cc1 (stereo not drawn)	?	i	?	5%
